Results from PubChem BioAssay AID504937 (National Center for Advancing Translational Sciences (NCATS), 2011).
About 20 (0.006%) of roughly 340,000 compounds were called active. The call rests on the fitted dose curve; in most records, active means well fitted inhibition curve with a large enough effect; inconclusive means small, poorly fitted or top-dose-only effect; inactive means no such curve, though single readings can be large or run the other way. Many of the other results were omitted from the sample, so actives are more common in it than they were.

target: Sphingomyelin phosphodiesterase (Homo sapiens) (UniProt P17405); assay: Inhibitors of Secretory Acid Sphingomyelinase (S-ASM): qHTS; conditions: placental ASM, HMU-PC fluorogenic substrate, 60 min; series mostly up to 57.5 µM; activity change, negative = inhibition: at the top concentration
Sequence (P17405 47-631 limits assumed): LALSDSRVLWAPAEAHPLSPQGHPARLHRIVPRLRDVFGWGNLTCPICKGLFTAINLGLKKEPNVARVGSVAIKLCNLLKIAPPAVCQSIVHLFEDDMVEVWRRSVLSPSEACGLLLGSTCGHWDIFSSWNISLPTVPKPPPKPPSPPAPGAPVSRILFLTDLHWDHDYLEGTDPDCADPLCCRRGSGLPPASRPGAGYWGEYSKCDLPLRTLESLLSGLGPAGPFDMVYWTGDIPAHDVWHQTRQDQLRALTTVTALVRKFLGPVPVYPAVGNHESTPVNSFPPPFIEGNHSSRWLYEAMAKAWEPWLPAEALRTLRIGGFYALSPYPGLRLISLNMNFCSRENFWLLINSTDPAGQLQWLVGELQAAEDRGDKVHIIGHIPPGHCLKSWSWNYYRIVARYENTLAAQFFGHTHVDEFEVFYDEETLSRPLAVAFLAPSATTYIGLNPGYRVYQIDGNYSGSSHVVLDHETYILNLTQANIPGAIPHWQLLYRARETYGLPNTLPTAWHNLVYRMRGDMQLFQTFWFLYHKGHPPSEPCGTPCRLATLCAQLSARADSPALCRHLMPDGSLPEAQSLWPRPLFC
Source text: Atherosclerosis is the underlying process for cardiovascular disease and thus is a major contributor to disease burden in the population. […] Thus, selective small molecule inhibitors of S-ASM should block LDL modification and reduce aortic LDL retention and may serve as new agents for the treatment of atherosclerosis. In a collaboration between National Heart, Lung, and Blood Institute and the NCGC a high-throughput amenable screen was developed to identify potent and selective small molecule inhibitors of S-ASM. This enzymatic, fluorescent screen uses an ASM enzyme preparation derived from human placenta and was tested against the NIH Molecular Libraries Small Molecule Repository (MLSMR). NIH Chemical Genomics Center [NCGC] NIH Molecular Libraries Probe Centers Network [MLPCN] MLPCN Grant: MH093173-01 Assay Submitter (PI): Alan Remaley, National Heart, Lung, and Blood Institute and Wei Zhen, NIH Chemical Genomics Center
Two microliters of ASM enzyme (1:150 dilution from stock) are dispensed in 1536-well plate. 23 nL of compound and control are pinned into assay plate using the Kalypsys pintool. The plates are then incubated for 10 minutes at ambient room temperature. Then, 2 uL of the flurogenic substrate, HMU-PC0, (9 uM final) are added to the plate. An incubation for 60 minutes takes place at 37 masculineC. After that, 4 uL of stop solution is added to raise the pH to 10 to end the kinetic reaction. Plate is read on ViewLux, with detection set at Ex = 386 (10) nm and Em = 447 (10) nm.

Activity change, negative = inhibition, inactive:
Cc1cccc(NC(=O)N(Cc2cc3cc(C)cc(C)c3[nH]c2=O)CC2COCCO2)c1 (stereo not given) -13.7%
COC(=O)c1cccc(C(=O)N2CCC(CCC(=O)NCc3ccc(F)cc3)CC2)c1 3.52%
COC(=O)C1=CN(c2ccc(F)c(F)c2)C=C(C(=O)OC)C1c1ccc([N+](=O)[O-])cc1 -6.6%
O=C(CNc1cccc(S(=O)(=O)N2CCCCC2)c1)Nc1ccccc1F 21.8%
COc1ccc(NC(=S)N2N=CCC2c2ccccc2)cc1 (stereo not given) -2.8%
CC(=O)OCC(=O)C1(O)CCC2C3CC(C)C4=CC(=O)CCC4(C)C3C(O)CC21C (stereo not given) 3.04%
COc1ccc2c(c1)C(NS(=O)(=O)OCC(Cl)(Cl)Cl)CCC2 (stereo not given) -5.56%
O=C(/C=C/c1cccc([N+](=O)[O-])c1)OCC(=O)N1CCOCC1 8.57%
CSCCC(NC(N)=O)C(=O)N(C)CC(=O)Nc1ccc(C)cc1 (stereo not given) 2.8%
COc1cccc(N2CCN(C(=O)Nc3ccc4c(c3)NC(=O)CO4)CC2)c1 -2.58%
COCCN1C(=O)C(=O)/C(=C(/O)c2ccc(S(=O)(=O)N3CCCCC3)cc2)C1c1ccc(OC)c(OC)c1 (stereo not given) -3.13%
CCOc1ccc(-c2nc(C)sc2CC(=O)O)cc1 -0.38%
COc1cccc(CNC(=O)CCN2C(=S)NC(C)(C)CC2C)c1 (stereo not given) -1.55%
CC(=O)Nc1nc2c(s1)C(=O)NCC(C)(C)C2 -2.53%
CCOc1ccc(C(=O)N(Cc2ccc(N(C)C)cc2)C2CCS(=O)(=O)C2)cc1 (stereo not given) -3.39%
Cn1cc(C2OC(=O)c3ccccc32)c2ccccc21 (stereo not given) 3.97%
COc1ccccc1CCNS(=O)(=O)c1cc2c3c(c1)C(C)C(=O)N3CCC2 (stereo not given) 4.58%
Cc1ccc(-c2nc(C)sc2CC(=O)OCC(=O)Nc2c(F)cccc2F)cc1 4%
O=C(Nc1cccnc1Oc1ncnc2cc(Cl)ccc12)c1ccc(F)cc1 -1.19%
CC(C)Cn1c(SCC(=O)Nc2ccc(Cl)cc2F)nc(O)cc1=O -4.26%
NC(CSC12CC3CC(CC(C3)C1)C2)C(=O)O (stereo not given) 2.86%
CCC(=O)Nc1ccc(C(=O)CSc2nnc(CNc3ccc(Cl)cc3)o2)cc1OC -3.49%
CCc1ccc(NC(=O)C(=O)N/N=C(\C)CC(=O)NCCOC)cc1 2.25%
O=C(Nc1ccc([N+](=O)[O-])cc1)C1CC12CCC2 (stereo not given) 0.622%
CC(=O)c1cccc(NC(=O)C2CCCN(S(=O)(=O)c3cccc4nonc34)C2)c1 (stereo not given) 5.69%
CN(C(=O)c1cccc(NC(=O)Cc2ccc(NC(=O)C3CCN(C(=O)C4CCCCC4)CC3)cc2)c1)C1CCC1 -0.203%
Cc1c(C(C)CCCO)oc(=O)c2c1Oc1c(C)c(C(C)C[C@@H](C)O)oc(=O)c1C2 (stereo not given in full) 2.63%
COc1ccc(C(C(=O)NC2CCCCC2)N(C(=O)Cc2c[nH]c3ccccc23)c2ccccc2)cc1OC (stereo not given) -5.66%
O=C(OCc1cc(Cl)ccc1OC(F)F)c1cccnc1 2.08%
O=C(NC1CCCC1)C(c1ccccn1)N(C(=O)c1csnn1)C1CCCC1 (stereo not given) 1.68%
CC(C)(C)C(=O)Nc1c(Br)c(C2CC2)nn1-c1ccccc1 -0.807%
Cc1ccc2[nH]c(C)c(CCNC(=O)NC3CCCCC3)c2c1 11.4%
O=C(NCC1CCCO1)C1CCN(C2CCN(C(=O)C3CCCCC3)CC2)CC1 (stereo not given) 1.41%
COc1ccc(N2C(=O)CCC(C(=O)N(C)C3CCCCC3)C2c2ccc(OC)c(OC)c2)cc1 (stereo not given) 2.46%
COc1ccc(CNC(=O)CN(C(=O)c2csnn2)c2cnc3ccccc3c2)cc1 21.4%
N#C/C(C(=O)N1CCOCC1)=C1/SC(Cc2ccc(F)cc2)C(=O)N1c1ccccc1 (stereo not given) 0.557%
CCC1=NN(C(=O)Cc2ccc([N+](=O)[O-])cc2)C(O)(c2ccc(Br)cc2)C1 (stereo not given) -4.46%
CC1CCCCC1NC(=O)CCS(=O)(=O)c1cccc2nonc12 (stereo not given) -1.19%
CC(C)(C)NC(=O)NC(=O)COC(=O)CCC1CCCCC1 -1.67%
CCOc1ccc(CCNC(=O)COC(=O)CCS(=O)(=O)c2ccc(C)cc2)cc1OCC 0.919%
CC(C)[C@H](NC(=O)Nc1ccc(S(N)(=O)=O)cc1)C(=O)O 2.71%
COc1ccc(Cc2nnc(SCC(=O)N(c3ccccc3)C(C)C)n(N)c2=O)cc1 -1.08%
CCN(CC(=O)NCc1cccs1)C(=O)/C=C/c1ccc(C)cc1 -0.0187%
Cc1ccc(S(=O)(=O)N2CCC(C(=O)OCC(=O)N3CC(=O)Nc4ccccc43)CC2)cc1 2.96%
O=C(NNS(=O)(=O)c1ccc(F)cc1)C1CCCCC1 -0.201%
CCc1noc(C)c1C(=O)N1CCCC(N2CCN(c3ccc(F)cc3)CC2)C1 (stereo not given) 0.409%
COCCNC(=O)CSc1nc2sccc2c(=O)n1-c1ccccc1 7.71%
Cc1cc(C)c(S(=O)(=O)c2cc(F)ccc2C)c(=O)[nH]1 -1.89%
CCC(CC)C(=O)Nc1ccc(S(=O)(=O)Nc2nccs2)cc1 3.8%
FC(F)(F)c1ccc2c3n(nc2c1)CCN=C3c1ccc(Cl)cc1 -3.7%
CCOC(=O)c1cc(-c2ccc(F)cc2)n(CC(=O)NCc2ccccn2)c1C -2.49%
COC(=O)c1ccc(C2NC(=O)NC(C)=C2C(=O)N(C)C)cc1 (stereo not given) 3.7%
CC1(C)CC(=O)C=C(c2cccc3c2Oc2ccccc2S3)C1 -13.8%
Cc1cc(OCC(=O)N(C)c2c(N)n(Cc3ccccc3)c(=O)[nH]c2=O)c(C(C)C)cc1Cl 4.87%
COc1ccccc1C1CC(=O)n2c(nc(-c3ccccc3)c2-c2ccccc2)S1 (stereo not given) -2.94%
CCn1c(O)c2ccc(C(=O)N=NC(=O)c3cccnc3)cc2c1O -1.65%
O=C(CSc1nc2[nH]c(=O)[nH]c(=O)c2s1)Nc1cccc(F)c1 -2.4%
O=C(N/N=C/c1cccc2cccnc12)[C@H]1C[C@@H]1c1ccccc1 -2.45%
CC(C)Cn1cnc2c1c(=O)n(CC(=O)NN)c(=O)n2Cc1ccccc1 -3.33%
Cc1cccc(NC(=S)NCCc2ccc(F)cc2)c1C 0.269%
Cn1c(=O)n(C)c(=O)n(CC(=O)N2CCCCC2)c1=O -0.0512%
COc1cc(OC)cc(C(=O)NCCSCc2ccc(Cl)cc2)c1 0.434%
CSc1nc(C)nc(C2CC2)c1C#N 3.92%
Cc1cc(C)cc(NC(=O)N(C)Cc2ccccc2)c1 -5.09%
COc1ccc(C2/C=C\CN(CC(C)C)CC(=O)N2Cc2ccc(F)cc2)cc1 (stereo not given) -2.65%
